Measurements from PubChem BioAssay AID485364 (National Center for Advancing Translational Sciences (NCATS), 2010).
Hit rate of the full screen: of about 360,000 compounds, about 11,000 (3.1%) were called active. About 4% were inconclusive and are not listed. Calls follow the shape of the dose curve; as a rule, active = well fitted inhibition curve with a large enough effect; inconclusive = small, poorly fitted or top-dose-only effect; inactive = no such curve, though single readings can be large or run the other way. The sample as a whole holds a higher share of actives than the screen did.

Each compound was assayed against Schistosoma mansoni thioredoxin glutathione reductase (TGR) (UniProt Q962Y6) (assay: qHTS Assay for the Inhibitors of Schistosoma Mansoni Peroxiredoxins). Settings: purified TGR, DTNB reduction, TNB absorbance 405 nm; series mostly up to 114 µM; activity change, negative = inhibition: at the top concentration.
Procedure, shortened: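 First, TGR (20 nM dispensed) and NADPH were mixed with compound. Second, a 15 min room-temperature incubation followed. Third, further NADPH and then DTNB were added to start the reaction. Finally, TNB absorbance was monitored kinetically.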
% is scaled to controls: 0 for no effect and ±100 for the full control effect; potency is read from the fitted curve at half-maximal effect.
Also: nearly all actives have a fitted effect of over 60% in size.

Row | SMILES | Potency | activity change, negative = inhibition
1 | COc1cccc(-c2nc(CS(=O)(=O)CC(=O)N3CCN(c4cc(C)ccc4C)CC3)c(C)o2)c1 | – | -0.431% (inactive)
2 | Cc1nnc(NC(=O)c2ccc3nccnc3c2)s1 | – | -3.57% (inactive)
3 | COc1ccc(OC)c(C(C)NC(=S)Nc2ccc(S(=O)(=O)Nc3ncccn3)cc2)c1 (centres undefined) | – | -24.2% (inactive)
4 | CCOc1ccc(C(C)=O)cc1COC(=O)CNC(=O)c1cccs1 | 11.2 µM (active) | –
5 | CCCCCn1c(CCNC(=O)c2ccc(F)cc2)nc2ccccc21 | – | 0.666% (inactive)
6 | COc1ccccc1C(CNC(=O)c1cccc(S(=O)(=O)Nc2ccc(F)cc2)c1)N(C)C (centres undefined) | – | -7.49% (inactive)
7 | COc1cc2c(cc1OC)C(COc1ccc(F)cc1)N(C(=O)c1ccccc1F)CC2 (centres undefined) | – | -1.72% (inactive)
8 | Nc1nc(Sc2ncccc2[N+](=O)[O-])n[nH]1 | – | 2.21% (inactive)
9 | Cc1cc(C)c(C#N)c(SCc2[nH]nc3c2C(c2ccccc2)C(C#N)=C(N)O3)n1 (centres undefined) | 22.4 µM (active) | –
10 | CC(C)(C)c1ccc(/C=C2\Oc3c(ccc(O)c3CN3CCN(CCO)CC3)C2=O)cc1 | 50.1 µM (active) | –
11 | COc1cc(C(c2c(NC(=O)c3ccco3)sc(C)c2C)N2CCOCC2)cc(OC)c1OC (centres undefined) | – | -35.7% (inactive)
12 | CC1Cc2cc(S(=O)(=O)CCC(=O)NCc3ccc(Cl)cc3)ccc2N1C(=O)C1CC1 (centres undefined) | – | 2.16% (inactive)
13 | CC(C)C12CN3CC(C(C)C)(CN(C1)C3c1ccc(OCc3ccccc3)cc1)C2=O (centres undefined) | – | 1.3% (inactive)
14 | COc1ccc(NC(=O)Nc2cccc(-c3noc(C)n3)c2)cc1 | – | -2.78% (inactive)
15 | Cc1ccc(Cl)cc1NC(=O)NC1COc2ccccc2C1 (centres undefined) | – | 2.72% (inactive)
16 | Cc1ccc(N2C(=O)C3C4C=CC(CC4)C3C2=O)cc1Cl (centres undefined) | 25.1 µM (active) | –
17 | O=C(Nc1ccc(-c2nc3cc(NC(=O)c4ccccc4Cl)ccc3o2)cc1)c1ccccc1Cl | – | 2.81% (inactive)
18 | Cc1ccc(NC(=O)CCCNC(=O)c2ccc(Cl)cc2)cc1S(=O)(=O)N1CCCCC1 | – | -0.386% (inactive)
19 | Cc1ccc(S(=O)(=O)NCC(C)NS(C)(=O)=O)cc1 (centres undefined) | – | -8.27% (inactive)
20 | O=C(CSc1cn(CC(=O)N2CCOCC2)c2ccccc12)Nc1ccccc1 | – | 11.4% (inactive)
21 | COc1ccc(OC)c(CCNC(=O)CCCn2c(=O)c3cccn3c3cccnc32)c1 | – | 1.8% (inactive)
22 | Cn1c(-c2ccc(F)cc2)cnc1SCC(=O)NNC(=O)Cc1ccccc1 | – | -9.73% [at 57.1 µM] (inactive)
23 | Cc1ccc(-c2noc(-c3nnn(-c4cccc(C(F)(F)F)c4)c3N)n2)cc1 | – | 7.72% (inactive)
24 | Cn1c(SCC(=O)c2cccs2)nnc1-c1ccco1 | 44.7 µM (active) | –
25 | Cc1cc(C)nc(SCc2nnc(SCC(=O)Nc3ncc(C)s3)n2Cc2ccco2)n1 | – | -8.76% (inactive)

Row | SMILES | Potency | activity change, negative = inhibition
26 | CCOc1ccc(CNC(=O)CCc2c(C)nn(-c3ccc(N4CCCCC4)nn3)c2C)cc1 | – | -3.22% (inactive)
27 | CCOC(=O)C1=C(O)/C(=C/c2ccc(OCC(=O)Nc3ccc(C)cc3)cc2)N=C1C | – | -27.1% (inactive)
28 | N#Cc1ccccc1S(=O)(=O)N1CCN(C(=O)c2cc(-c3ccccc3)nn2-c2ccccc2)CC1 | – | -1.32% (inactive)
29 | CCCNC(=O)NCc1ccc(N2CCCC2=O)cc1 | – | 2.65% (inactive)
30 | O=C(c1cccc(Br)c1)N1CCN(Cc2cc(=O)n3nc(-c4ccccc4)sc3n2)CC1 | – | 12.5% (inactive)
31 | Cc1ccc(SCC(=O)Nc2ccc3oc(-c4ccccc4C)nc3c2)cc1 | – | 4.39% (inactive)
32 | COc1ccc(NC2CC(=O)N(C)C2=O)cc1 (centres undefined) | 15.8 µM (active) | –
33 | Cc1cccc2nc(-c3ccc(Cl)s3)c(Nc3ccc4c(c3)OCCO4)n12 | – | 2.96% (inactive)
34 | O=c1c2ccccc2n(Cc2cccc(Cl)c2)c(=O)n1Cc1ccccc1 | – | -7.62% (inactive)
35 | Cc1ccc(N2C(=O)C3C(c4ccccc4)(C2=O)C3(c2ccccc2)c2ccccc2)cc1 (centres undefined) | – | 4.1% (inactive)
36 | NC(=O)C1(N2CCCCC2)CCN(C2CC(=O)N(Cc3ccc(N4CCCC4=O)cc3)C2=O)CC1 (centres undefined) | 25.1 µM (active) | –
37 | Cc1c(Cl)cccc1NC(=O)C1CCCN(c2ncnc3onc(C)c23)C1 (centres undefined) | – | 4.36% (inactive)
38 | CCc1ccc(-n2nc(C)c3c(C)cc(=O)n(CC(=O)Nc4ccc(F)cc4C)c32)cc1 | – | -0.967% (inactive)
39 | COC(=O)c1cccc(N(C(=O)c2ccco2)C(C(=O)NC2CCCC2)c2ccco2)c1 (centres undefined) | 44.7 µM (active) | –
40 | COC(=O)c1ccc(COC(=O)c2cnccn2)cc1 | – | 2.29% (inactive)
41 | CC1=C(c2ccc(F)cc2)S(=O)(=O)N=C1N1CCC(C(=O)NCCc2ccccc2C)CC1 | – | -1.75% (inactive)
42 | CCOC(=O)C1=C(O)/C(=C/c2cc(C)n(-c3ccccc3)c2C)N=C1C | 28.2 µM (active) | –
43 | NS(=O)(=O)c1ccc(NC(=O)COc2ccc(S(=O)(=O)NC3CCCCC3)cc2)cc1 | – | 4.88% (inactive)
44 | O=C(CSc1nnc2scc(-c3ccc(F)cc3)n12)NCc1ccco1 | – | -0.356% (inactive)
45 | Cc1ccc(NC(=O)Nc2ccc3oc(C)nc3c2)cc1 | – | -5.55% (inactive)
46 | O=C(NCCCO)c1nn(-c2ccc(Cl)cc2)nc1CO | – | 5.54% (inactive)
47 | CN(C)/C=C1\C=C(c2ccccc2)OC1=O | 22.4 µM (active) | –
48 | C=Cn1c(C(=O)O)ccc1-c1ccc(OC)cc1 | – | -6.86% (inactive)
49 | CCC(C)NC(=O)Cn1c(=O)n(-c2ccc(Cl)cc2)c(=O)c2c3c(sc21)CCCC3 (centres undefined) | – | 1.64% (inactive)
50 | COc1ccc(-c2csc3ncnc(N4CCN(S(=O)(=O)c5ccccc5C#N)CC4)c23)cc1 | – | -8.78% (inactive)

Row | SMILES | Potency | activity change, negative = inhibition
51 | CC(=O)c1ccc(S(=O)(=O)Nc2ccc(C(=O)NCC(c3ccccc3)N(C)C)cc2)cc1 (centres undefined) | 14.1 µM (active) | –
52 | CCOc1ccc(NC(=O)Cn2c(C)ccc(C#N)c2=O)cc1 | – | -7.32% (inactive)
53 | Cc1csc2nc(COc3ccc(NC(=O)COc4ccccc4)cc3)cc(=O)n12 | – | 5.27% (inactive)
54 | COC(=O)c1cc(NC(=O)CN2CCC(C(N)=O)(N3CCCCC3)CC2)cc(C(=O)OC)c1 | – | 3.3% (inactive)
55 | COc1ccc(-c2nc3ccccc3c(=O)n2CCc2ccc(O)cc2)cc1 | – | -3.44% (inactive)
56 | Cn1c(SCC(=O)Nc2nccs2)nnc1-c1cccnc1 | – | -0.988% (inactive)
57 | Cc1ccc2oc(C(=O)Nc3ccc(S(=O)(=O)N4CCCCCC4)cc3)cc(=O)c2c1 | – | 4.12% (inactive)
58 | O=C(Cn1cnc2c(oc3ccccc32)c1=O)Nc1ccc(OC(F)(F)F)cc1 | – | 6.89% (inactive)
59 | COc1ccc(OC)c(-n2nnc(-c3nc(-c4cc(OC)c(OC)c(OC)c4)no3)c2C)c1 | – | 6.37% (inactive)
60 | C/C=C(\C)C(=O)N1CC2(CC(c3cccc(NC(=O)CCCCC)c3)=NO2)C[C@@H]1C(N)=O (some centres undefined) | – | -7.23% (inactive)
61 | Cc1ccc(SC(CC(=O)c2ccc(C(C)(C)C)cc2)C(=O)O)cc1 (centres undefined) | 2 µM (active) | –
62 | COc1ccc(NC(=O)Cn2c(-c3ccc(OC)cc3)cn(-c3ccc(C)cc3)c2=O)cc1 | – | -3.25% (inactive)
63 | CC(C)C(NC(=O)c1ccc(Cl)cc1)C(=O)O (centres undefined) | – | -11.7% (inactive)
64 | CCC(C)(C)n1nnnc1C(c1ccc(OC)c(OC)c1)N1CCN(C(=O)c2ccco2)CC1 (centres undefined) | – | -29.5% (inactive)
65 | COc1ccc(CCNc2nc(-c3ccc(Cl)cc3)cc(C(F)(F)F)n2)cc1OC | – | 0.381% (inactive)
66 | CCc1ccc(CCC(=O)Nc2ccc(S(N)(=O)=O)cc2)o1 | 50.1 µM (active) | –
67 | COc1ccccc1C(CNC(=O)c1cccc(NS(=O)(=O)c2ccc(Br)cc2)c1)N(C)C (centres undefined) | – | -18.1% (inactive)
68 | CC(CCCc1ccccc1)NC(=O)c1nn(-c2ccc(Cl)cc2)nc1CO (centres undefined) | – | -0.0745% (inactive)
69 | CCOc1ccc(CCNC(=O)CN(c2ccc(C)cc2)S(=O)(=O)N(C)C)cc1OCC | – | 5.27% (inactive)
70 | O=c1n(Cc2cccc(C(F)(F)F)c2)c2ccccc2c2nc(-c3ccccc3)nn12 | – | 8.09% (inactive)
71 | CCOC(=O)NNC(=O)c1ccc(Cl)cc1 | – | 9.66% (inactive)
72 | O=C(NCc1ccc2c(c1)CCN2C(=O)c1ccccc1)Nc1cc(F)ccc1F | – | -1.99% (inactive)
73 | CC(=O)Nc1ccc(NC(=O)CCCNC(=O)c2ccc(Cl)cc2)cc1 | – | -3.03% (inactive)
74 | O=C(CSc1nnc(-c2cccnc2)n1Cc1ccco1)c1ccc(Cl)c(Cl)c1 | 22.4 µM (active) | –
75 | Nn1c(SCC(=O)Nc2nccs2)nnc1-c1ccco1 | – | -2.49% (inactive)

Row | SMILES | Potency | activity change, negative = inhibition
76 | CC(NC(=O)CSc1nc2c(cc1C#N)CN(C)CC2)c1ccccc1 (centres undefined) | – | 0% (inactive)
77 | Cc1c(Cl)cccc1NC(=O)c1noc2c1CCCC2 | – | 3.49% (inactive)
78 | Cc1cc(C)n2nc(SCC(N)=O)nc2n1 | – | 1.42% (inactive)
79 | O=C(CSc1nnc(CNC(=O)c2ccccc2)n1-c1ccc(F)cc1)Nc1ccccc1F | – | -11.6% (inactive)
80 | Cc1ccc(C(=O)Nc2ccc(OCc3cc(=O)n4c(C)csc4n3)cc2)cc1 | – | 0.173% (inactive)
81 | O=C(NCCCO)C(=O)Nc1c2c(nn1-c1ccc(F)cc1)CSC2 | – | -26.7% (inactive)
82 | N#Cc1ccccc1S(=O)(=O)N1CCN(Cc2c(O)ccc3ccccc23)CC1 | 0.891 µM (active) | –
83 | CCOC(=O)c1ccc(COC(=O)CCc2nc(-c3ccccc3)c(-c3ccccc3)o2)cc1 | – | 2.19% (inactive)
84 | NC(=O)CSc1nc2c(oc3ccccc32)c(=O)n1Cc1ccccc1 | – | 5.1% (inactive)
85 | CCOc1ccccc1CNCc1c(C(=O)O)c(C)n(Cc2ccc(C)cc2)c1C | – | -3.22% (inactive)
86 | COC(=O)c1sccc1NC(=O)c1ccc(Cl)cc1 | – | -1.81% (inactive)
87 | O=C(C1=C[C@H](c2ccc(C(F)(F)F)cc2)C[C@H](OCc2ccc(CO)cc2)O1)N1CCN(Cc2ccccc2)CC1 | 28.2 µM (active) | –
88 | CCOc1ccc(NC(=O)c2cnn(-c3ccccc3)c2-n2cccc2)cc1 | – | -1.01% (inactive)
89 | Cc1ccc(C)c(CNC(=O)c2cc3ccccn3n2)c1 | – | 2.27% (inactive)
90 | O=C(CCn1ccc2cc(S(=O)(=O)N3CCCC3)ccc21)NCc1cccc(Cl)c1 | – | -5.15% (inactive)
91 | CCOC(=O)C1=C(c2ccccc2)Nc2ncnn2C1c1ccc(Cl)cc1 (centres undefined) | – | 0.261% (inactive)
92 | COc1ccccc1CCNC(=O)C(=O)NCCC1CCCCN1S(=O)(=O)c1cccs1 (centres undefined) | – | -13.6% (inactive)
93 | Nc1ccccc1SC(C[N+](=O)[O-])c1ccccc1 (centres undefined) | 17.8 µM (active) | –
94 | O=C(NC(=S)Nc1ccccc1C(=O)O)c1ccc(-c2ccc(Br)cc2)o1 | 3.55 µM (active) | –
95 | NC(=O)CCN1CCN(S(=O)(=O)/C=C/c2ccccc2)CC1 | – | -0.515% (inactive)
96 | O=C(Cc1ccccc1)NNC1CC(=O)N(c2ccc(Br)cc2)C1=O (centres undefined) | – | -13.2% (inactive)
97 | CCSc1nc(O)c(C(c2cccc(OC)c2)c2c(O)nc(SCC)[nH]c2=O)c(=O)[nH]1 | 5.01 µM (active) | –
98 | O=C(NCc1ccccc1)c1cccc(NC(=O)N2CCSc3ncccc32)c1 | – | 0.268% (inactive)
99 | Cc1ccc(Nc2nnc(-c3ccc(C)c(S(=O)(=O)N4CCCCC4)c3)c3ccccc23)cc1 | – | -0.898% (inactive)
